Laboratory results as given in ChEMBL document CHEMBL3988442, “University of Dundee, Small-Polar-MMV Screening Library” (2021).

What follows are compounds tested on Trypanosoma cruzi (assay: Trypanosoma cruzi phosphomannomutase and mannose-1-phosphate guanylyltransferase assay). Conditions: 10 µM.
Format: functional
Set-up: scale not given: direction of the effect not stated beside the values
In the case of `Cc1cnn(CC2CCCCN2CCC(=O)Nc2cc(C)on2)c1` (stereo not given), the Percent Effect is reported as 0.308%.
With `CNS(=O)(=O)Cc1ccc(CNC(=O)Nc2cn[nH]c2)cc1` the Percent Effect was -3.68%.
`Cc1c(C(=O)NC(CN2CCCC2=O)c2ccccc2)cnn1C` (stereo not given) showed a Percent Effect of -4.7%.
Compound `O=C(O)c1nnn(-c2ccc(F)c(F)c2)c1-c1ccncc1` has a Percent Effect of -3.6%.
In the case of `Cc1ccccc1CCNC(=O)C1CC(=O)N(CC(F)(F)F)C1` (stereo not given), the Percent Effect is reported as 1.42%.
Work on `CC(C)CN1CCCC2(CCN(C(=O)c3cnccn3)C2)C1` (stereo not given) yielded a Percent Effect of -4.24%.
`O=C(NCC(F)(F)F)C1CSCN1S(=O)(=O)c1ccc(F)cc1` (stereo not given) was tested, and the Percent Effect was 1.33%.
Compound `CO[C@@H]1CC[C@H]2[C@H]1OCCN2C(=O)C1=CCCC1` has a Percent Effect of -4.83%.
`COCC1CN(Cc2ccc(C)o2)Cc2cn(C)nc21` (stereo not given) showed a Percent Effect of -0.965%.
For `Cc1cc(NC(=O)CCc2ccsc2)n(C)n1`, the Percent Effect was -3.98%.
Compound `O=C(Cc1ccc(O)c(Cl)c1)N1CCCCC1CCn1cccn1` (stereo not given) has a Percent Effect of 3.09%.
For `Cc1cnn(CC(C)NCc2csc(-c3ccco3)n2)c1` (stereo not given), the Percent Effect was -5.44%.
`CCc1nnc2n1CCN(C(=O)c1ccc3nc(C)c(C)nc3c1)C2` was tested, and the Percent Effect was 5.34%.
`Cc1cc(CN(C)C(=O)NC(C)c2nncn2C)no1` (stereo not given) showed a Percent Effect of 2.43%.
`COC(=O)CS(=O)(=O)CCC(=O)N1CCCC1c1ccsc1` (stereo not given) gave a Percent Effect of 2.82%.
Compound `CC(=O)N1CCN(S(=O)(=O)c2ccc(C)c(F)c2)CC1` has a Percent Effect of 5.75%.
`CN(C)C(=O)CN1C[C@@H]2CC[C@H](C1)N(Cc1cc(F)ccc1F)C2` gave a Percent Effect of -9.13%.
`Cc1nn(C)c(N(C)C)c1CNCc1cccnc1-n1cncn1` gave a Percent Effect of -4.21%.
`Cn1ccnc1CN1CCCCC1Cn1cccn1` (stereo not given) showed a Percent Effect of 0.718%.
In the case of `COc1cc(C(=O)N2CCC(c3n[nH]c(C4CC4)n3)CC2)ccc1C`, the Percent Effect is reported as -1.33%.
